Laboratory results as given in the supplement of paper PMC12282887.
± gives the standard deviation of the averaged measurements.

The compounds below were run on E. coli BW25113 ompFp lux reporter (assay: promoter activity interaction Z-score (Lux/OD deviation from empty-vector control); higher = stronger promoter induction by the compound). Conditions: 0.25 µg/ml; genetic background: wild type.
Outline: (§1)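 Every compound was given at four 1:2 dilutions, in biological duplicates, to E. coli BW25113 carrying low-copy luxCDABE promoter reporters in wild-type or single-gene deletion backgrounds. Growth in 40 µl LB Lennox in 384-well plates at 37°C was followed by OD600 and luminescence readings every 30 min for 12 h, integrated over 0–8 h for wild type and 1–9 h for deletion strains, with wells below 10% of the median growth value excluded. Scores are Z-transformed residuals of growth-normalised luminescence fitted against a control.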

SMILES | promoter activity interaction Z-score
C/C(=C\C(=O)OCCCCCCCCC(=O)O)C[C@@H]1OC[C@H](C[C@@H]2O[C@H]2[C@@H](C)[C@H](C)O)[C@@H](O)[C@H]1O [Pseudomonic acid] | 0.431 ± 0.041
N=C(NCCCCCCNC(=N)NC(=N)Nc1ccc(Cl)cc1)NC(=N)Nc1ccc(Cl)cc1 [Chlorhexidine] | 0.176 ± 0.12
CO[C@@]12[C@H](COC(N)=O)C3=C(C(=O)C(C)=C(N)C3=O)N1C[C@@H]1N[C@@H]12 [Mitomycin C] | 0.439 ± 0.22

Same assay, conditions: 0.25 µg/ml; genetic background: ΔmarA

SMILES | promoter activity interaction Z-score
C/C(=C\C(=O)OCCCCCCCCC(=O)O)C[C@@H]1OC[C@H](C[C@@H]2O[C@H]2[C@@H](C)[C@H](C)O)[C@@H](O)[C@H]1O [Pseudomonic acid] | 0.122 ± 0.59
N=C(NCCCCCCNC(=N)NC(=N)Nc1ccc(Cl)cc1)NC(=N)Nc1ccc(Cl)cc1 [Chlorhexidine] | 0.161 ± 0.18
CO[C@@]12[C@H](COC(N)=O)C3=C(C(=O)C(C)=C(N)C3=O)N1C[C@@H]1N[C@@H]12 [Mitomycin C] | -0.0015 ± 0.17

Same assay, conditions: 0.25 µg/ml; genetic background: Δrob

SMILES | promoter activity interaction Z-score
C/C(=C\C(=O)OCCCCCCCCC(=O)O)C[C@@H]1OC[C@H](C[C@@H]2O[C@H]2[C@@H](C)[C@H](C)O)[C@@H](O)[C@H]1O [Pseudomonic acid] | 0.647 ± 0.08
N=C(NCCCCCCNC(=N)NC(=N)Nc1ccc(Cl)cc1)NC(=N)Nc1ccc(Cl)cc1 [Chlorhexidine] | 0.332 ± 0.15
CO[C@@]12[C@H](COC(N)=O)C3=C(C(=O)C(C)=C(N)C3=O)N1C[C@@H]1N[C@@H]12 [Mitomycin C] | 1 ± 0.15

Same assay, conditions: 0.25 µg/ml; genetic background: ΔsoxS

SMILES | promoter activity interaction Z-score
C/C(=C\C(=O)OCCCCCCCCC(=O)O)C[C@@H]1OC[C@H](C[C@@H]2O[C@H]2[C@@H](C)[C@H](C)O)[C@@H](O)[C@H]1O [Pseudomonic acid] | 0.0332 ± 0.47
N=C(NCCCCCCNC(=N)NC(=N)Nc1ccc(Cl)cc1)NC(=N)Nc1ccc(Cl)cc1 [Chlorhexidine] | 0.376 ± 0.19
CO[C@@]12[C@H](COC(N)=O)C3=C(C(=O)C(C)=C(N)C3=O)N1C[C@@H]1N[C@@H]12 [Mitomycin C] | -0.0721 ± 0.25

What follows are compounds tested on E. coli BW25113 robp lux reporter in the same assay as above. Conditions: 0.13 µg/ml; genetic background: wild type.
Outline: as §1

SMILES | promoter activity interaction Z-score
N=C(NCCCCCCNC(=N)NC(=N)Nc1ccc(Cl)cc1)NC(=N)Nc1ccc(Cl)cc1 [Chlorhexidine] | 0.674 ± 0.55
CCN1CCN(C(=O)N[C@@H](C(=O)N[C@@H]2C(=O)N3[C@@H]2SC(C)(C)[C@@H]3C(=O)O)c2ccccc2)C(=O)C1=O [Piperacillin] | 0.0585 ± 0.068
CO[C@@]12[C@H](COC(N)=O)C3=C(C(=O)C(C)=C(N)C3=O)N1C[C@@H]1N[C@@H]12 [Mitomycin C] | 0.512 ± 0.4

Same assay, conditions: 0.13 µg/ml; genetic background: ΔmarA

SMILES | promoter activity interaction Z-score
N=C(NCCCCCCNC(=N)NC(=N)Nc1ccc(Cl)cc1)NC(=N)Nc1ccc(Cl)cc1 [Chlorhexidine] | -0.0996 ± 0.54
CCN1CCN(C(=O)N[C@@H](C(=O)N[C@@H]2C(=O)N3[C@@H]2SC(C)(C)[C@@H]3C(=O)O)c2ccccc2)C(=O)C1=O [Piperacillin] | 0.404 ± 0.017
CO[C@@]12[C@H](COC(N)=O)C3=C(C(=O)C(C)=C(N)C3=O)N1C[C@@H]1N[C@@H]12 [Mitomycin C] | 2.91 ± 0.44

Same assay, conditions: 0.13 µg/ml; genetic background: Δrob

SMILES | promoter activity interaction Z-score
N=C(NCCCCCCNC(=N)NC(=N)Nc1ccc(Cl)cc1)NC(=N)Nc1ccc(Cl)cc1 [Chlorhexidine] | 0.374 ± 0.39
CCN1CCN(C(=O)N[C@@H](C(=O)N[C@@H]2C(=O)N3[C@@H]2SC(C)(C)[C@@H]3C(=O)O)c2ccccc2)C(=O)C1=O [Piperacillin] | 0.606 ± 0.011
CO[C@@]12[C@H](COC(N)=O)C3=C(C(=O)C(C)=C(N)C3=O)N1C[C@@H]1N[C@@H]12 [Mitomycin C] | 0.0783 ± 0.46

Same assay, conditions: 0.13 µg/ml; genetic background: ΔsoxS

SMILES | promoter activity interaction Z-score
N=C(NCCCCCCNC(=N)NC(=N)Nc1ccc(Cl)cc1)NC(=N)Nc1ccc(Cl)cc1 [Chlorhexidine] | 0.814 ± 0.61
CCN1CCN(C(=O)N[C@@H](C(=O)N[C@@H]2C(=O)N3[C@@H]2SC(C)(C)[C@@H]3C(=O)O)c2ccccc2)C(=O)C1=O [Piperacillin] | 0.00285 ± 0.0042
CO[C@@]12[C@H](COC(N)=O)C3=C(C(=O)C(C)=C(N)C3=O)N1C[C@@H]1N[C@@H]12 [Mitomycin C] | 0.758 ± 1.5

Same assay, conditions: 0.25 µg/ml; genetic background: wild type

SMILES | promoter activity interaction Z-score
C/C(=C\C(=O)OCCCCCCCCC(=O)O)C[C@@H]1OC[C@H](C[C@@H]2O[C@H]2[C@@H](C)[C@H](C)O)[C@@H](O)[C@H]1O [Pseudomonic acid] | 0.653 ± 0.041
N=C(NCCCCCCNC(=N)NC(=N)Nc1ccc(Cl)cc1)NC(=N)Nc1ccc(Cl)cc1 [Chlorhexidine] | 0.416 ± 0.24
CO[C@@]12[C@H](COC(N)=O)C3=C(C(=O)C(C)=C(N)C3=O)N1C[C@@H]1N[C@@H]12 [Mitomycin C] | 1.16 ± 0.6

Same assay, conditions: 0.25 µg/ml; genetic background: ΔmarA

SMILES | promoter activity interaction Z-score
C/C(=C\C(=O)OCCCCCCCCC(=O)O)C[C@@H]1OC[C@H](C[C@@H]2O[C@H]2[C@@H](C)[C@H](C)O)[C@@H](O)[C@H]1O [Pseudomonic acid] | 0.421 ± 0.4
N=C(NCCCCCCNC(=N)NC(=N)Nc1ccc(Cl)cc1)NC(=N)Nc1ccc(Cl)cc1 [Chlorhexidine] | -0.53 ± 0.44
CO[C@@]12[C@H](COC(N)=O)C3=C(C(=O)C(C)=C(N)C3=O)N1C[C@@H]1N[C@@H]12 [Mitomycin C] | 0.136 ± 0.099
